The results in this text go back to the supplement of paper PMC13094657.

In experiment [1] the test system is MDA-MB-231. Put plainly: cell viability relative to vehicle unstimulated control (fraction); higher = more viable cells. The note with it: pre-treatment time: 18 h then 24 h IFNg/TNF.
Experiment [2] relates to MDA-MB-231. The experiment is described as follows: kynurenine production, fold change vs DMSO IFNg/TNF control; higher = more kynurenine produced (less inhibition). The note with it: pre-treatment time: 18 h then 24 h IFNg/TNF. The gist of the method:
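After trichloroacetic acid and p-dimethylaminobenzaldehyde treatment, supernatants were read at 492 nm, with 0–100 μM standards. These came from MDA-MB-231 cells (7 × 10^4/well, 96-well plates) pre-treated 18 h with natural products in 0.1% DMSO and then exposed 24 h to IFNγ (1 U/ml) and TNF (6.25 ng/ml) at 37°C. Values for kynurenine production are fold changes over same-plate cytokine-stimulated vehicle wells, averaged over duplicate plates in the first screening round.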

Where a name gives a salt, the structure may show the parent alone. ± gives the standard deviation of the averaged measurements.
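Throughout, for cell viability relative to vehicle unstimulated control: viability of the cells left after supernatant collection, read with Deep Blue dye added for 4 h, as absorbance at 570 nm minus 600 nm.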

On to `CC(=O)O[C@@H]1C[C@@]23C[C@@]24CC[C@H](O[C@@H]2OC[C@H](O)[C@H](O)[C@H]2O)C(C)(C)[C@@H]4CC[C@H]3[C@]2(C)[C@@H](O)[C@]34O[C@H](C[C@@H](C)[C@@H]3[C@@]12C)[C@@H](C(C)(C)O)O4` [Cimiracemoside D] (compound dose: 10 uM), for which the cell viability in experiment [1] came to 1.02 ± 0.086. Further, in experiment [2], the kynurenine production came out at 1.16 ± 0.22. On the same counts, the results for `C[C@@H]1CC[C@]2(C(=O)O[C@@H]3O[C@H](CO)[C@@H](O)[C@H](O)[C@H]3O)CC[C@]3(C)C(=CC[C@@H]4[C@@]5(C)CC[C@H](O[C@@H]6OC[C@H](O)[C@H](O)[C@H]6O)C(C)(C)[C@@H]5CC[C@]43C)[C@@H]2[C@]1(C)O` [Ziyuglycoside I] (compound dose: 10 uM) are 0.947 ± 0.068 and 0.804 ± 0.19. On the same counts, the results for `CC(CCC(OC1OC(COC2OC(CO)C(O)C(O)C2O)C(O)C(O)C1OC1OC(CO)C(O)C(O)C1O)C(C)(C)O)C1CCC2(C)C3CC=C4C(CCC(OC5OC(COC6OC(CO)C(O)C(O)C6O)C(O)C(O)C5O)C4(C)C)C3(C)C(=O)CC12C` (stereo not drawn) [11-oxo-mogroside V] (compound dose: 10 uM) are 1.1 ± 0.12 and 1.33 ± 0.053.

In the case of `O=c1ccoc2cc(O)cc(O)c12` [5.7-dihydroxychromone] (compound dose: 10 uM), the cell viability in experiment [1] amounted to 0.9229 ± 0.0012. For the same molecule, the kynurenine production in experiment [2] was 0.868 ± 0.023.

For `COc1cc2c(cc1O)C(Cc1ccc(O)cc1)[N+](C)(C)CC2` (stereo not drawn) [Magnocurarine] (compound dose: 10 uM), the cell viability in experiment [1] was determined as 1.02 ± 0.014. In addition, in experiment [2], the kynurenine production was 0.937 ± 0.083. Consider `C=C1C(=O)O[C@H]2C[C@@H](C)[C@@H]3CCC(=O)[C@@]3(C)[C@@H](OC(C)=O)[C@H]12` [Ergolide] (compound dose: 10 uM), for which, in experiment [1], the cell viability is 0.992 ± 0.072. Also, the kynurenine production in experiment [2] worked out at 0.246 ± 0.13. On the same counts, the results for `COC(=O)C1=CO[C@@H](O[C@@H]2O[C@H](CO)[C@@H](O)[C@H](O)[C@H]2O)[C@@H]2[C@@H](C)[C@@H](O)C[C@H]12` [Loganin] (compound dose: 10 uM) are 1.05 ± 0.041 and 1.02 ± 0.18. On the same counts, the results for `C=C(C)[C@H]1CC=C(C)CC1` [(r)-(+)-limonene] (compound dose: 10 uM) are 0.986 ± 0.032 and 0.907 ± 0.04. For `C=C1C(=O)O[C@@H]2/C=C(\C)[C@@H](OC(C)=O)C/C=C(\COC(C)=O)C[C@@H](OC(=O)/C(C)=C/CO)[C@@H]12` [Eupalinolide B] (compound dose: 10 uM), in that order: 0.899 ± 0.057 and 0.26 ± 0.0058. As to `C=C1C[C@@]23CC[C@H]4[C@@](C)(CCC[C@@]4(C)C(=O)O)[C@@H]2CC[C@]1(O[C@@H]1O[C@@H](CO)[C@@H](O)[C@H](O)[C@@H]1O[C@@H]1O[C@@H](CO)[C@@H](O)[C@H](O)[C@@H]1O)C3` [Steviolbioside] (compound dose: 10 uM), the cell viability in experiment [1] was determined as 0.904 ± 0.19. The kynurenine production in experiment [2] was 1.05 ± 0.44. For `CC(C)=C/C=C1\O[C@@H]2CC(C)=CC(=O)[C@@H]2[C@]1(C)O` [Bisabolangelone] (compound dose: 10 uM), in that order: 0.907 ± 0.0022 and 0.711 ± 0.12.

`C=C1C[C@@]23CC[C@H]4[C@@](C)(CCC[C@@]4(C)C(=O)O)[C@@H]2CC[C@@H]1C3` [Kaurenoic acid] (compound dose: 10 uM): the cell viability in experiment [1] is 1.006 ± 0.0069. In addition, the kynurenine production in experiment [2] came to 0.878 ± 0.12.

On to `COc1cc(C(C)=O)cc(OC)c1O` [Acetosyringone] (compound dose: 10 uM), for which the cell viability in experiment [1] worked out at 1.05 ± 0.032. The kynurenine production in experiment [2] was 0.885 ± 0.087. Regarding `CC(C)(O)CCC(=O)[C@](C)(O)C1[C@H](O)C[C@@]2(C)[C@@H]3CC=C4[C@@H](C[C@H](O)[C@@H](O)C4(C)C)[C@]3(C)C(=O)C[C@]12C` (stereo partly drawn) [Cucurbitacin IIb] (compound dose: 10 uM), in experiment [1], the cell viability amounted to 0.943 ± 0.021. The kynurenine production in experiment [2] came to 0.826 ± 0.27. On to `CC(C)=CC/C=C(/C)[C@H]1CC[C@@]2(C)[C@@H]1[C@@H](O)CC1[C@@]3(C)CCC(O[C@@H]4O[C@H](CO)[C@@H](O)[C@H](O)[C@H]4O)C(C)(C)C3CC[C@]12C` (stereo partly drawn) [Ginsenoside Rh3] (compound dose: 10 uM), for which the kynurenine production in experiment [2] came to 0.858 ± 0.029. As to `C[C@H](CCC(=O)NCC(=O)O)[C@H]1CC[C@H]2[C@@H]3[C@H](O)C[C@@H]4C[C@H](O)CC[C@]4(C)[C@H]3CC[C@]12C` [Glycochenodeoxycholic acid (sodium salt)] (compound dose: 10 uM), the cell viability in experiment [1] turned out to be 0.956 ± 0.082. In addition, the kynurenine production in experiment [2] turned out to be 0.955 ± 0.14. On the same counts, the results for `C[C@@H]1CC[C@]2(C(=O)O)CC[C@]3(C)C(=CC[C@@H]4[C@@]5(C)CC[C@H](O)[C@@](C)(CO)[C@@H]5CC[C@]43C)[C@@H]2[C@]1(C)O` [Rotundic acid] (compound dose: 10 uM) are 0.8829 ± 0.0033 and 0.929 ± 0.021.
